PubChem BioAssay (NCATS)
Results filed as inconclusive are left out. The source made the active and inactive calls. The call rests on the fitted dose curve; in most records, active means well fitted curve in the direction sought with a large enough effect; inconclusive means small, poorly fitted or top-dose-only effect, or another doubt; inactive means no such curve, though single readings can be large; an effect the other way counts as inactive or inconclusive.

Key:
[1] = biological target: Cellular tumor antigen p53 (Homo sapiens) (UniProt P04637); assay: Primary qHTS for small molecule compounds that upregulate eGFP-tagged delta133p53alpha (in N-terminal) cells. (AID 2060322); details: NCI-H358 eGFP-delta133p53alpha fluorescence, 24 h; activation: stronger effect = higher value;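 further: series mostly up to about 56 µM; 0% = DMSO vehicle and 100% = reference activator; nearly all actives have a fitted effect of over 75% in size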
Chain of Cellular tumor antigen p53 (Homo sapiens) (P04637 whole entry, looked up): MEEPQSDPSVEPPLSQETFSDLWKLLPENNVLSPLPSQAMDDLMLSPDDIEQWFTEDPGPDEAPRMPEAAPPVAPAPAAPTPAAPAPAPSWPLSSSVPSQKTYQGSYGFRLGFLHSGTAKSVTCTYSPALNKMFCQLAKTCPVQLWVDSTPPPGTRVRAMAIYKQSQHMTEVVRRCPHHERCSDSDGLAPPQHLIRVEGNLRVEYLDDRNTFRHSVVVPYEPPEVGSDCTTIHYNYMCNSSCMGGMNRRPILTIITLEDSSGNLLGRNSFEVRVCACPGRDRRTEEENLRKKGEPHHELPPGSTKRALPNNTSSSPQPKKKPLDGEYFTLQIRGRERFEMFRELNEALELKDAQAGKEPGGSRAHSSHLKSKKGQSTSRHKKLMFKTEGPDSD
Procedure, shortened: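 NCI-H358 cells pre-induced 24 h with 10 ng/ml doxycycline to express N-terminal eGFP-delta133p53alpha, then dosed 24 h at 37C without doxycycline; fixed, Hoechst-stained, GFP intensity by laser scanning cytometry, normalized to DMSO (0%) and 57.5 uM 5-azacytidine (100%).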

[2] = biological target: Aldehyde dehydrogenase, mitochondrial (Homo sapiens) (UniProt P05091); assay: qHTS for Inhibitors of the Aldehyde Dehydrogenase Family (ALDH2) Primary screen (AID 2061308);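 further: plate controls were vehicle for no effect and reference inhibitor for full effect; nearly all actives have a fitted effect of over 55% in size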
[3] = biological target: Retinaldehyde dehydrogenase 3 (Homo sapiens) (UniProt P47895); assay: qHTS for Inhibitors of the Aldehyde Dehydrogenase Family (ALDH1A3) Primary screen (AID 2061315);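 further: plate controls were DMSO vehicle for no effect and reference inhibitor for full effect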

CC(=O)O[C@H]1C[C@@H](O)C(C)(C)C2C[C@@H](OC(C)=O)[C@]3(C)C(CC[C@@]4(C)[C@H](c5ccoc5)OC(=O)[C@H]5O[C@]543)[C@]21C (some centres not stated)
inactive: activation [1] 11.6% | Potency [2] | Potency [3]

CC(C)CN(C[C@@H](O)[C@H](Cc1ccccc1)NC(=O)O[C@@H]1CO[C@H]2OCC[C@H]21)S(=O)(=O)c1ccc(N)cc1
inactive: activation [1] -7.16% | Potency [2] | Potency [3]

CC1(C)CC[C@]2(C(=O)O)[C@H](O)C[C@]3(C)C(=CCC4[C@@]5(C)CC[C@H](O[C@@H]6O[C@H](CO[C@@H]7OC[C@H](O)[C@H](O)[C@H]7O[C@@H]7OC[C@H](O)[C@H](O)[C@H]7O)[C@@H](O)[C@H](O)[C@H]6O)C(C)(C)C5CC[C@]43C)[C@@H]2C1 (some centres not stated)
inactive: activation [1] -4.46% | Potency [2] | Potency [3]

CN(C)CCn1cc(S(=O)(=O)c2cccc(F)c2)c2cccnc21
inactive: activation [1] -7.16% | Potency [2] | Potency [3]

CC1=C(CCC(C)CC(=O)O)[C@@]2(C)CCCC(C)(C)C2CC1=O (some centres not stated)
inactive: activation [1] -29.5% | Potency [2] | Potency [3]

COC1=CC(=O)O[C@@H](/C=C/c2ccccc2)[C@@H]1O
inactive: activation [1] 9.82% | Potency [2] | Potency [3]

COC(=O)C1=COC(O[C@@H]2O[C@H](COC(=O)/C=C/c3ccc(O)cc3)[C@@H](O)[C@H](O)[C@H]2O)C2C(CO)=CCC12 (some centres not stated)
inactive: activation [1] -23.7% | Potency [2] | Potency [3]

Cc1nnsc1C(=O)Nc1ccc(-n2nc(C(F)(F)F)cc2C(F)(F)F)cc1
inactive: activation [1] 1.43% | Potency [2] | Potency [3]

CC1(C)[C@@H](O)CC[C@]2(C)[C@H]3CC=C4[C@@H]5C[C@](C)(C(=O)O)CC[C@]5(C)CC[C@@]4(C)[C@]3(C)CC[C@@H]12
inactive: activation [1] 7% | Potency [2] | Potency [3]

COC(=O)C1=COC(OC2OC(CO)C(O)C(O)C2O)C2C1C=CC2(O)CO (configuration not stated)
inactive: activation [1] -3.57% | Potency [2] | Potency [3]

CC(=O)O[C@@H]1C[C@@]2(C)C(CC[C@]3(C)C2CC=C2C4CC(C)(C)CC[C@]4(C(=O)O)CC[C@]23C)C(C)(C)[C@H]1O (some centres not stated)
inactive: activation [1] 13.4% | Potency [2] | Potency [3]

CC(CCC1C(C(=O)O)=CC(=O)CC1(C)C)O[C@@H]1O[C@H](CO)[C@@H](O)[C@H](O)[C@H]1O (some centres not stated)
inactive: activation [1] -11.5% | Potency [2] | Potency [3]

C/C=C(\C)C(=O)O[C@@H]1CC2[C@@H](CC=C3C[C@@H](O[C@H]4C[C@H](OC)[C@H](O[C@H]5C[C@H](OC)[C@H](O[C@@H]6O[C@H](C)[C@@H](O[C@H]7C[C@H](OC)[C@H](O[C@@H]8O[C@H](CO)[C@@H](O)[C@H](O)[C@H]8O)[C@@H](C)O7)[C@H](OC)[C@H]6O)[C@@H](C)O5)[C@@H](C)O4)CC[C@@]32C)[C@@]2(O)CC[C@H](C(C)=O)[C@@]12C (some centres not stated)
inactive: activation [1] 9.92% | activity change, negative = inhibition [2] 12% [at 11.2 µM] | activity change, negative = inhibition [3] 11% [at 11.2 µM]

CC(C)(C)c1ccc(S(=O)(=O)Nc2ccc(Cl)cc2C(=O)c2cc[n+]([O-])cc2)cc1
inactive: activation [1] -16.3% | Potency [2] | Potency [3]
